Source: PubChem BioAssay (Tox21)
Results filed as inconclusive are left out. Activity calls are given as the source filed them. Unless noted, the call rests on the fitted dose curve.

How the values were obtained:
[1] = qHTS assay to identify small molecule agonists of the sonic hedgehog signaling (Shh) pathway (AID 1259368);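 further: NIH/3T3-derived 3T3Gli1-Luc cells carrying a stable Gli1-driven firefly luciferase reporter; series mostly up to about 92 µM; nearly all actives have a fitted effect of over 15% in size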
Summary of the method: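 A Gli1 transcriptional response element controlled firefly luciferase in 3T3Gli1-Luc cells. Compounds and a positive control were added 4 hr after plating, and cells were incubated a further 24 hr at 37 C before luminescence detection.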

[2] = qHTS assay to identify small molecule antagonists of the sonic hedgehog signaling (Shh) pathway (AID 1259369); further: nearly all actives have a fitted effect of over 45% in size
Summary of the method: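 For antagonist detection, the reporter line received test compounds together with conditioned medium, incubated 24hr at 37 C, 5% CO2, then luminescence was recorded following 30min room-temperature luciferase reagent incubation.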

[3] = biological target: Estrogen receptor beta (Homo sapiens) (UniProt Q92731); experiment: qHTS assay to identify small molecule agonists of the estrogen receptor beta (ER-beta) signaling pathway (AID 1259377; active means well fitted activation curve with a large enough effect in the signal ratio in the repeat runs, not every such curve was filed as active; the % refers to the signal ratio)
Summary of the method: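 Reporter cells (HEK293T, ER-beta-UAS-bla) receive compounds or DMSO after a 6 hr pre-incubation. They then incubate 16 hr at 37C/5% CO2, and fluorescence from LiveBLAzer B/G substrate is measured after 2 hours at room temperature.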

[4] = biological target: Estrogen receptor beta (Homo sapiens) (UniProt Q92731); experiment: qHTS assay to identify small molecule antagonists of the estrogen receptor beta (ER-beta) signaling pathway (AID 1259378; active means well fitted inhibition curve with a large enough effect in the signal ratio in the repeat runs, not every such curve was filed as active; the % refers to the signal ratio)
Summary of the method: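 Antagonist mode: compounds added to beta-lactamase reporter HEK293T ER-beta-UAS cells stimulated with E2 (1nM final), 16 hr at 37C. LiveBLAzer B/G FRET substrate, 2 hours room temperature, fluorescence read-out.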

[5] = qHTS assay to identify small molecule agonists of the androgen receptor (AR) signaling pathway in the presence of an antagonist - cell viability counter screen (AID 1259379; active means well fitted curve in the direction sought with a large enough effect in the repeat runs; an effect the other way counts as inactive or inconclusive;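 further: MDA-kb2 human breast cancer cells carrying an MMTV luciferase reporter; series mostly up to about 92 µM; nearly all actives have a fitted effect of over 25% in size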)
Summary of the method: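 Seed MDA-kb2 at 3,000 cells/well; incubate 5 hr, 37C, 0% CO2. Add nilutamide to 3.0uM final, then pin compounds at 15 concentrations. Incubate 16 hr. Add CellTiter-Fluor at 15 hr, read fluorescence after 1 hr.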

[6] = qHTS assay to identify small molecule agonists of the estrogen receptor beta (ER-beta) signaling pathway - cell viability counter screen (AID 1259380; active means well fitted curve in the direction sought with a large enough effect in the repeat runs; an effect the other way counts as inactive or inconclusive; further: nearly all actives have a fitted effect of over 30% in size)
Summary of the method: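 CellTiter-Glo read, 30 min RT, same wells as bla assay; cells ER-beta-UAS-bla HEK293T; 16 hr compound, 37C; medium 2% charcoal-stripped FBS.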

[7] = biological target: Androgen receptor (Homo sapiens) (UniProt P10275); experiment: qHTS assay to identify small molecule agonists of the androgen receptor (AR) signaling pathway in the presence of an antagonist (AID 1259381); further: nearly all actives have a fitted effect of over 15% in size
Summary of the method: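 Test compounds at 15 concentrations were incubated for 16hr with MDA-kb2 reporter cells in presence of 3.0uM nilutamide (final). Signal: ONE-Glo luciferase luminescence.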

[8] = biological target: Estrogen receptor (Homo sapiens) (UniProt P03372); experiment: qHTS assay to identify small molecule agonists of the estrogen receptor alpha (ER-alpha) signaling pathway in the presence of an antagonist (AID 1259383); further: top concentration of the series differs between compounds; nearly all actives have a fitted effect of over 15% in size
Summary of the method: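 Stably transfected VM7Luc4E2 reporter cells, kept 5 days in charcoal-stripped serum, received ICI-182,780 at 10.0nM final before compound addition. Following 22hr incubation at 37C and 5% CO2, luciferase signal was read by luminescence.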

[9] = qHTS assay to identify small molecule agonists or antagonists of the thyroid stimulating hormone receptor (TSHR) signaling pathway - wild type cell line counter screen (AID 1259384)
Summary of the method: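 Counter screen in untransfected Hek293: compounds (15-point titration, triplicate) plus phosphodiesterase inhibitor Ro20-1724 added after 18 h plating; 30 min RT. Intracellular cAMP via competitive d2/cryptate immunoassay, 1 h incubation.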

[10] = biological target: Thyrotropin receptor (Homo sapiens) (UniProt P16473); experiment: qHTS assay to identify small molecule antagonists of the thyroid stimulating hormone receptor (TSHR) signaling pathway (AID 1259385); further: nearly all actives have a fitted effect of over 20% in size
Summary of the method: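 Antagonist mode: compound-treated TSHR-expressing HEK293 cells were stimulated with 1.5 ng/mL TSH (final) in presence of Ro20-1724 for 30 min at RT. HTRF cAMP detection after 1 h; each compound tested at 15 concentrations, triplicate.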

[11] = qHTS assay to identify small molecule agonists of the estrogen receptor alpha (ER-alpha) signaling pathway in the presence of an antagonist - cell viability counter screen (AID 1259386; active means well fitted curve in the direction sought with a large enough effect in the repeat runs; an effect the other way counts as inactive or inconclusive;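 further: series mostly up to about 92 µM; cells exposed to compounds for 22 h at 37 °C before the viability read; nearly all actives have a fitted effect of over 30% in size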)
Summary of the method: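 Viability counter screen using VM7Luc4E2 (full-length ER-alpha, four ERE-luciferase). The cells were treated with compounds alongside ICI-182,780 10.0nM for 22hr, and live-cell protease fluorescence was quantified with CellTiter-Fluor.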

[12] = biological target: Progesterone receptor (Homo sapiens) (UniProt P06401); experiment: qHTS assay to identify small molecule agonists of the progesterone receptor (PR) signaling pathway (AID 1346784); further: nearly all actives have a fitted effect of over 30% in size
Summary of the method: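 Reporter assay, GripTite PR-UAS-bla HEK 293T cells: 16 hr exposure to DMSO-dissolved compounds at 37C, 5% CO2, in steroid-depleted (2% charcoal-stripped FBS) medium; beta-lactamase measured by FRET fluorescence.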

[13] = biological target: Progesterone receptor (Homo sapiens) (UniProt P06401); experiment: qHTS assay to identify small molecule antagonists of the progesterone receptor (PR) signaling pathway (AID 1346795; active means well fitted inhibition curve with a large enough effect in the signal ratio in the repeat runs, not every such curve was filed as active; the % refers to the signal ratio)
Summary of the method: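 Stimulus R5020 at 1 nM final; cells HEK293T PR-UAS-bla; medium with 2% charcoal-stripped FBS; compound exposure 16 hr at 37C, 5% CO2; detection by FRET beta-lactamase substrate, 2 hr, room temperature.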

[14] = qHTS assay to identify small molecule antagonists of the progesterone receptor (PR) signaling pathway - cell viability counter screen (AID 1346798; active means well fitted curve in the direction sought with a large enough effect in the repeat runs; an effect the other way counts as inactive or inconclusive; further: series mostly up to about 92 µM; nearly all actives have a fitted effect of over 50% in size)
Summary of the method: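 In the same plates used for the beta-lactamase readout, cell viability of compound- and R5020-treated PR-UAS-bla HEK293T cells (16 hr, 37C) was assessed by CellTiter-Glo luminescence.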

[15] = qHTS assay to identify small molecule antagonists of the TGF-beta/Smad signaling pathway - cell viability counter screen (AID 1346824; active means well fitted curve in the direction sought with a large enough effect in the repeat runs; an effect the other way counts as inactive or inconclusive; further: nearly all actives have a fitted effect of over 50% in size)
Summary of the method: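 Cytotoxicity counter-screen run in the same wells as the beta-lactamase Smad reporter read: CellTiter-Glo luminescence after 30 min at room temperature. HEK 293T SBE-bla cells had 5 hr compound exposure at 37 C with TGF-beta1 (0.25 ng/mL stock).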

[16] = qHTS assay to identify small molecule agonists of the TGF-beta/Smad signaling pathway - cell viability counter screen (AID 1346829; active means well fitted curve in the direction sought with a large enough effect in the repeat runs; an effect the other way counts as inactive or inconclusive; further: top concentration of the series differs between compounds; nearly all actives have a fitted effect of over 45% in size)
Summary of the method: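 Here the cytotoxicity of library compounds is measured in SBE-bla HEK 293T cells treated for 5 hr, using CellTiter-Glo added to wells already read for the beta-lactamase reporter.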

[17] = qHTS assay to identify small molecule agonists of the TGF-beta/Smad signaling pathway (AID 1346859; active means well fitted activation curve with a large enough effect in the signal ratio in the repeat runs, not every such curve was filed as active; the % refers to the signal ratio; further: series mostly up to about 77 µM)
Summary of the method: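 Screening used HEK 293T SBE-bla cells at 4,000/well. Test agents: 5 hr, 37 C. Detection: FRET substrate, 2 hr RT, then excitation 405 nm with emissions at 460 and 530 nm.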

[18] = qHTS assay to identify small molecule antagonists of the estrogen receptor beta (ER-beta) signaling pathway - cell viability counter screen (AID 1259382; active means well fitted curve in the direction sought with a large enough effect in the repeat runs; an effect the other way counts as inactive or inconclusive;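 further: HEK293T cells carrying ER-beta-UAS-bla reporter stimulated with estradiol; series mostly up to about 92 µM; nearly all actives have a fitted effect of over 55% in size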)
Summary of the method: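 In this multiplexed counter screen, cells were seeded at 2,000 per well in medium with 2% charcoal-stripped FBS and incubated 6 hr before compound and 1nM final E2 were added. Sixteen hours later, ATP-based luminescence reported viability.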

[19] = qHTS assay to identify small molecule agonists of the progesterone receptor (PR) signaling pathway - cell viability counter screen (AID 1346799); further: nearly all actives have a fitted effect of over 45% in size
Summary of the method: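 Multiplexed viability read: CellTiter-Glo luminescence, 30 min RT, following LiveBLAzer FRET measurement on PR-UAS-bla HEK293T cells exposed to compounds 16 hr.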

[20] = biological target: Thyrotropin-releasing hormone receptor (Homo sapiens) (UniProt P34981); experiment: qHTS assay to identify small molecule antagonists of the thyrotropin-releasing hormone receptor (TRHR) signaling pathway (AID 1346877; active means well fitted inhibition curve with a large enough effect in the repeat runs, not every such curve was filed as active; further: series mostly up to about 51 µM)
Summary of the method: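 Following an 18 h incubation at 37 °C and a 2 h calcium dye load, TRHR-HEK293 cells were exposed to compound (5 min, room temperature) and challenged with TRH, 1 nM final.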

Measured: Potency

Sequence of Androgen receptor (Homo sapiens) (P10275 whole entry, looked up): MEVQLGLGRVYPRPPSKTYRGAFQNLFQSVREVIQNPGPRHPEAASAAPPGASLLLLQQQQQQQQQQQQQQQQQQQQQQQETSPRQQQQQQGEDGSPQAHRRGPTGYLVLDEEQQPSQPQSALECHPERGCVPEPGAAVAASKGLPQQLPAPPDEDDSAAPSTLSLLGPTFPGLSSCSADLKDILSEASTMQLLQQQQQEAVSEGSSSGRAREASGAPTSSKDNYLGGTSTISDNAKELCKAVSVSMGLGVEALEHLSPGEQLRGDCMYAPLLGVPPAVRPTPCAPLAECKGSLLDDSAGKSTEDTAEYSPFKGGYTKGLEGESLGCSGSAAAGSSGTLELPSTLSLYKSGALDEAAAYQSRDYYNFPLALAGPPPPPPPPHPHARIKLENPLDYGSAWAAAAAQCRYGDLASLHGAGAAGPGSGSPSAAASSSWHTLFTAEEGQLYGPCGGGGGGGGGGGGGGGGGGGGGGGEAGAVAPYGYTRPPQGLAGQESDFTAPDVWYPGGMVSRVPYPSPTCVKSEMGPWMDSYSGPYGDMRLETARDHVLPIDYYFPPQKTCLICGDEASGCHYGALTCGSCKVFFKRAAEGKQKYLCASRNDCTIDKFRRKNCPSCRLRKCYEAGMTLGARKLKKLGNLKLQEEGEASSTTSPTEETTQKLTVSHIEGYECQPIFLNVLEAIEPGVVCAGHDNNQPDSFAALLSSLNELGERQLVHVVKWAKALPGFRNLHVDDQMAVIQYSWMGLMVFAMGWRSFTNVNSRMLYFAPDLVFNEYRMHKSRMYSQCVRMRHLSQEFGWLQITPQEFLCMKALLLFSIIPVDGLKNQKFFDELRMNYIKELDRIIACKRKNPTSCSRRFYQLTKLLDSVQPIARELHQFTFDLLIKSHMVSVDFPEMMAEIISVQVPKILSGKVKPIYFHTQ
Sequence of Progesterone receptor (Homo sapiens) (P06401 whole entry, looked up): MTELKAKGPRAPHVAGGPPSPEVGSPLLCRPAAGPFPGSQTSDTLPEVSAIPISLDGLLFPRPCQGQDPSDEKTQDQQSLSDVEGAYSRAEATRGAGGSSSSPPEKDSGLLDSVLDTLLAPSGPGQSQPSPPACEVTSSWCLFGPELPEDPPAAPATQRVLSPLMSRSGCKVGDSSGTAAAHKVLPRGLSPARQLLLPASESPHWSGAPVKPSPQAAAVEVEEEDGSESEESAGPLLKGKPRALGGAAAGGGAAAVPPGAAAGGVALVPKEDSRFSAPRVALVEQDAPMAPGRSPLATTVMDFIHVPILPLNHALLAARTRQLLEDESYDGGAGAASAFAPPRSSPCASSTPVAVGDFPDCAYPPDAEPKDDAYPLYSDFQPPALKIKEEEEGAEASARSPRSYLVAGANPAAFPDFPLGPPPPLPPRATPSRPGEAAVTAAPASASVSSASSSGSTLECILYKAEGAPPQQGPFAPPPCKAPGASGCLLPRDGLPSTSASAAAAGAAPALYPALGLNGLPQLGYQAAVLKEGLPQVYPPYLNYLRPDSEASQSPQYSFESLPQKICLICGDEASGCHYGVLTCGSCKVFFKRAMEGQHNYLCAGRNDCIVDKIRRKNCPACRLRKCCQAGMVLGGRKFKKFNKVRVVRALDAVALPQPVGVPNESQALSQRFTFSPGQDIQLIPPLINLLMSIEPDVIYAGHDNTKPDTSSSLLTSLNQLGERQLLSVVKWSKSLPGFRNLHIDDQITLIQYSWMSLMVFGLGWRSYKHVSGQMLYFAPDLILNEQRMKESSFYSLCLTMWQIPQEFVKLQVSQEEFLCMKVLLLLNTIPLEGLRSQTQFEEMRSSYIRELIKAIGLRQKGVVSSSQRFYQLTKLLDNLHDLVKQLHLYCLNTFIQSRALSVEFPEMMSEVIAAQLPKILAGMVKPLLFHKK
Sequence of Thyrotropin-releasing hormone receptor (Homo sapiens) (P34981 whole entry, looked up): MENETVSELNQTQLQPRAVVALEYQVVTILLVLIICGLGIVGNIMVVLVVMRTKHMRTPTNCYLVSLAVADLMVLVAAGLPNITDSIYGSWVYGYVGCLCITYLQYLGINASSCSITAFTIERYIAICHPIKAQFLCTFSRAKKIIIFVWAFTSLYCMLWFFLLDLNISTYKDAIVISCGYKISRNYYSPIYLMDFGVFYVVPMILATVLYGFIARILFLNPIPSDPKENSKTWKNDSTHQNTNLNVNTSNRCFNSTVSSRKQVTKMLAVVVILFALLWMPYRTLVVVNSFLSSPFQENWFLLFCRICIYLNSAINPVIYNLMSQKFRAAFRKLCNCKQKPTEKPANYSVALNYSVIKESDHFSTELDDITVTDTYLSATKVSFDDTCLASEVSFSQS
Sequence of Estrogen receptor (Homo sapiens) (P03372 whole entry, looked up): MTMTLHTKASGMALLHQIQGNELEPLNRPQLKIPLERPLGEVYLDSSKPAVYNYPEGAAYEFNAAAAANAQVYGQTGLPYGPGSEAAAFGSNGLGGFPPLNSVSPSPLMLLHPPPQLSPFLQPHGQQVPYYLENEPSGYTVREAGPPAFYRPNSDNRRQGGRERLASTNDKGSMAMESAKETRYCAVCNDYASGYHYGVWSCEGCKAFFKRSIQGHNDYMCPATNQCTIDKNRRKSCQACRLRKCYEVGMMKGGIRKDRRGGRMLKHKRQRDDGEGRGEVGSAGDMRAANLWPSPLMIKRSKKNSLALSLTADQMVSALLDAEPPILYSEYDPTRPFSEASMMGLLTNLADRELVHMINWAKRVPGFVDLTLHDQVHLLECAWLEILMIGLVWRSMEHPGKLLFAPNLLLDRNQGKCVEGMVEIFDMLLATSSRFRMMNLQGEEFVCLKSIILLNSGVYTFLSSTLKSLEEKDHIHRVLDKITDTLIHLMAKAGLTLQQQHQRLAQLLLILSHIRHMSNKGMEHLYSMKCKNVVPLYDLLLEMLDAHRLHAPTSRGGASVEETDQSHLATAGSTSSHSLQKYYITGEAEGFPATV
Sequence of Estrogen receptor beta (Homo sapiens) (Q92731 whole entry, looked up): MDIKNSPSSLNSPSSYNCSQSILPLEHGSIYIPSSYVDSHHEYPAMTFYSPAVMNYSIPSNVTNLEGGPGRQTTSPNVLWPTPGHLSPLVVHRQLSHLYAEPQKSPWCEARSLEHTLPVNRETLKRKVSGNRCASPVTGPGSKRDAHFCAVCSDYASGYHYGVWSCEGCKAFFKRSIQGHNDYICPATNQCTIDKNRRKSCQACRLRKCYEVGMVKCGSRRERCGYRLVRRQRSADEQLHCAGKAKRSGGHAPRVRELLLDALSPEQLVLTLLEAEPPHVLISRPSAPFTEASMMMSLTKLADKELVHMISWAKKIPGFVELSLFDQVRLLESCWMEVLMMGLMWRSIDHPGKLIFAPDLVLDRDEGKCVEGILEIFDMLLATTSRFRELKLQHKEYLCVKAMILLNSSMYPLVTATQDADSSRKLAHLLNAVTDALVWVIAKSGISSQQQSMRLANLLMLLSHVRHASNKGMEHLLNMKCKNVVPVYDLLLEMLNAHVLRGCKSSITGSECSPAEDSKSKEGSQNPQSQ
Sequence of Thyrotropin receptor (Homo sapiens) (P16473 whole entry, looked up): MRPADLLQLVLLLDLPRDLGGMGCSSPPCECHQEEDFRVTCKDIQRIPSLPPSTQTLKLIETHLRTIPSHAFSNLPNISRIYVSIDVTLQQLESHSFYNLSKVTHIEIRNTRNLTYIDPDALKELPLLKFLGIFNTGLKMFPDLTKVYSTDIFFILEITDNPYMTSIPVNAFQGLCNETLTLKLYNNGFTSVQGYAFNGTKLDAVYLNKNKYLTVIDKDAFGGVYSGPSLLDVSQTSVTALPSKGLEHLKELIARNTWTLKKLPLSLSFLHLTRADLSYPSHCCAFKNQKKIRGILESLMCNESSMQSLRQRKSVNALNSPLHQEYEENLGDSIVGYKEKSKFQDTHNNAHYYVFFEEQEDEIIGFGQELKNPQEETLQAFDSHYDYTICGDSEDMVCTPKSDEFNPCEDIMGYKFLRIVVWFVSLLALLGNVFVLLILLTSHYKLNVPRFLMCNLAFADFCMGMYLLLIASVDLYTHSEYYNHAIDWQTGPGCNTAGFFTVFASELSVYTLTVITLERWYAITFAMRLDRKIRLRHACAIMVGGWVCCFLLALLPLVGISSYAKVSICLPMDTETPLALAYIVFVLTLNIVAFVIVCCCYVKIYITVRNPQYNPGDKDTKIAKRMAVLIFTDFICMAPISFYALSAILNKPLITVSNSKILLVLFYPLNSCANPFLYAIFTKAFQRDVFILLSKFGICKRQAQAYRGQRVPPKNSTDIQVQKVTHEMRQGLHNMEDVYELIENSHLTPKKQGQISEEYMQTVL

O=S(=O)(O)c1ccccc1O
not listed: [18] | [19] | [20]
inactive: all other assays above

CC(C)c1cccc(O)c1
not listed: [7] | [9]
inactive: all other assays above

CCCC(C)CO (stereo unspecified)
not listed: [8] | [18] | [20]
inactive: all other assays above

CC(C)CCCCCCN
not listed: [15]
inactive: all other assays above

CCCOc1ccccc1-c1nc2n[nH]nc2c(=O)[nH]1
not listed: [7] | [10] | [17]
inactive: all other assays above

CCC(C(=O)NC(N)=O)c1ccccc1 (stereo unspecified)
not listed: [7] | [9] | [15] | [19]
inactive: all other assays above

Oc1cc(O)c2c(c1)O[C@H](c1ccc(O)c(O)c1)[C@H](O)C2
not listed: [7] | [16] | [20]
inactive: all other assays above
